The panel holds about 79,000 compounds, 15% with a hit somewhere; the sample as a whole holds those more often. The source made the active and inactive calls. Cut-off read from the data, not from the text of the source: active = growth inhibition above about 70%; inactive = the rest.
What was measured:
[1] = NCI Yeast Anticancer Drug Screen. Data for the rad52 strain (AID 147);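 note: 0% = growth of vehicle-treated control cultures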; conditions: S. cerevisiae rad52 mutant growth inhibition, hits give high values
Procedure, shortened: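 Inhibition of yeast growth, referenced to vehicle controls, was the measured output for a strain with defective DNA damage repair.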

[2] = NCI Yeast Anticancer Drug Screen. Data for the wt1 strain (AID 149);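 note: 0% = growth of vehicle-treated wt1 cultures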; conditions: S. cerevisiae wt1 strain (SPY 50644) growth inhibition, hits give high values
Procedure, shortened: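 Compounds are added to wt1 yeast cultures. Growth is then measured. Inhibition is expressed relative to vehicle-treated controls.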

[3] = NCI Yeast Anticancer Drug Screen. Data for the rad50EPP+ strain (AID 151);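 note: 0% = growth of vehicle-treated control cultures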; conditions: S. cerevisiae rad50 mutant strain, hits give high values
Procedure, shortened: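 Genetically defined yeast (rad50EPP+, DNA damage repair alteration) is grown with compound, and inhibition of growth is expressed relative to vehicle-treated controls.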

[4] = NCI Yeast Anticancer Drug Screen. Data for the mgt1 strain (AID 153); conditions: S. cerevisiae mgt1 mutant growth inhibition, hits give high values
Procedure, shortened: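 In the mgt1 strain, test compounds were added and growth inhibition was determined relative to vehicle-treated controls.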

[5] = NCI Yeast Anticancer Drug Screen. Data for the rad50 strain (AID 155);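 note: 0% = growth of vehicle-only cultures of the same strain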; conditions: S. cerevisiae rad50 strain growth inhibition, hits give high values
Procedure, shortened: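 Inhibition values express reduced yeast growth in compound-treated cultures relative to vehicle-treated controls.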

[6] = NCI Yeast Anticancer Drug Screen. Data for the mec2-1 strain (AID 157); conditions: S. cerevisiae mec2-1 strain, hits give high values
Procedure, shortened: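 Each compound was tested on mec2-1 yeast, a strain altered in DNA damage repair or cell cycle control. Growth inhibition is reported relative to vehicle.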

[7] = NCI Yeast Anticancer Drug Screen. Data for the rad14 strain (AID 159);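 note: 0% = growth of vehicle-treated control cultures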; conditions: S. cerevisiae rad14 strain growth inhibition, hits give high values
Procedure, shortened: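 A mutant yeast strain defective in DNA damage repair is treated with compound; inhibition of its growth is scored against untreated, vehicle-exposed cultures.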

[8] = NCI Yeast Anticancer Drug Screen. Data for the sgs1 mgt1 strain (AID 161);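 note: 0% = growth of cultures given vehicle only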; conditions: S. cerevisiae sgs1 mgt1 strain, hits give high values
Procedure, shortened: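 Read-out: growth inhibition vs vehicle controls. Cells: mutant yeast strain deficient in DNA damage repair.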

[9] = NCI Yeast Anticancer Drug Screen. Data for the CLN2oe strain (AID 163);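 note: 0% = growth of vehicle-only control cultures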; conditions: S. cerevisiae CLN2oe strain, hits give high values
Procedure, shortened: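 First, the altered yeast strain was treated with each compound; second, its growth was measured; finally, inhibition was derived by comparison with vehicle controls.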

[10] = NCI Yeast Anticancer Drug Screen. Data for the cln2 rad14 strain (AID 165);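 note: 0% = growth equal to vehicle treated cultures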; conditions: S. cerevisiae cln2 rad14 strain, hits give high values
Procedure, shortened: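 Test compounds were added to cln2 rad14 yeast cultures; inhibition of growth was then determined by comparison with vehicle treatment.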

[11] = NCI Yeast Anticancer Drug Screen. Data for the bub3 strain (AID 167); conditions: S. cerevisiae bub3 mutant strain, hits give high values
Procedure, shortened: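 Steps: expose the mutant yeast strain to compound; grow alongside vehicle-treated cultures; measure growth; express inhibition against the vehicle cultures.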

[12] = NCI Yeast Anticancer Drug Screen. Data for the wt2 strain (AID 169);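 note: 0% = growth of vehicle-treated yeast cultures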; conditions: S. cerevisiae wt2 strain growth inhibition, hits give high values
Procedure, shortened: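 The panel's yeast strains carry defined changes in DNA repair or cell cycle genes. Each strain is grown with compound, and growth loss is scored relative to vehicle.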

[13] = NCI Yeast Anticancer Drug Screen. Data for the mlh1 strain (AID 171);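 note: 0% = growth of vehicle-treated control cultures of the same strain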; conditions: S. cerevisiae mlh1 strain growth inhibition, hits give high values
Procedure, shortened: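 Inhibition values reflect reduced yeast growth in the presence of compound, referenced to vehicle controls, using a strain chosen for its alteration in DNA repair or cell cycle control.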

[14] = NCI Yeast Anticancer Drug Screen. Data for the mlh1 rad18 strain (AID 175); conditions: S. cerevisiae mlh1 rad18 strain growth inhibition, hits give high values
Procedure, shortened: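 Inhibition values reflect reduced growth of mutant yeast versus vehicle-treated controls following compound exposure; the mutations affect DNA damage repair.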

[15] = NCI Yeast Anticancer Drug Screen. Data for the rad18 strain (AID 177); conditions: S. cerevisiae rad18 mutant growth inhibition, hits give high values
Procedure, shortened: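 Steps: expose repair-mutant yeast to compound; measure growth; express as inhibition relative to vehicle control.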

[16] = at 5.0 µM (retest, dose inferred, filed as 0.5)
[17] = at 50.0 µM (retest, dose inferred, filed as 5.0)

Measured: growth inhibition

COc1c2c(c3c(c1CCC(=O)O)OC(C)(C)C=C3)OC(C)(C)C=C2
inactive: [1]; at 1.2 µM -3% | [1]; at 3.7 µM 1% | [1]; at 11.0 µM 10% | [1]; at 33.0 µM 62% | [2]; at 1.2 µM 0% | [2]; at 3.7 µM 2% | [2]; at 11.0 µM 13% | [2]; at 33.0 µM 49% | [3]; at 1.2 µM -3% | [3]; at 3.7 µM 1% | [3]; at 11.0 µM 5% | [3]; at 33.0 µM 15% | [3]; at 100.0 µM 35% | [4]; at 1.2 µM -1% | [4]; at 3.7 µM 0% | [4]; at 11.0 µM 15% | [4]; at 33.0 µM 61% | [5]; at 1.2 µM -1% | [5]; at 3.7 µM -3% | [5]; [16] 15% | [5]; at 11.0 µM 19% | [5]; at 33.0 µM 54% | [5]; [17] 45% | [5]; at 50.0 µM 58.2% | [6]; at 1.2 µM -2% | [6]; at 3.7 µM 2% | [6]; [16] -1% | [6]; at 11.0 µM 20% | [6]; at 33.0 µM 59% | [6]; [17] 49% | [6]; at 50.0 µM 65.8% | [7]; at 1.2 µM 0% | [7]; at 3.7 µM 2% | [7]; at 11.0 µM 11% | [7]; at 33.0 µM 53% | [8]; [16] -3% | [8]; [17] 32% | [8]; at 50.0 µM 69.8% | [9]; at 1.2 µM -1% | [9]; at 3.7 µM -1% | [9]; at 11.0 µM 27% | [10]; [16] 43% | [11]; at 1.2 µM -7% | [11]; at 3.7 µM -1% | [11]; [16] -13% | [11]; at 11.0 µM 6% | [11]; at 33.0 µM 58% | [11]; [17] 20% | [12]; at 1.2 µM -1% | [12]; at 3.7 µM 2% | [12]; at 11.0 µM 17% | [12]; at 33.0 µM 56% | [13]; at 1.2 µM 2% | [13]; at 3.7 µM 3% | [13]; at 11.0 µM 20% | [13]; at 33.0 µM 39% | [14]; [16] 3% | [14]; [17] 43% | [15]; at 1.2 µM 3% | [15]; at 3.7 µM 8% | [15]; at 11.0 µM 22% | [15]; at 33.0 µM 51%
active: [1]; at 100.0 µM 98% | [2]; at 100.0 µM 97% | [4]; at 100.0 µM 99% | [5]; at 100.0 µM 98% | [6]; at 100.0 µM 98% | [7]; at 100.0 µM 98% | [9]; at 33.0 µM 80% | [9]; at 100.0 µM 99% | [10]; [17] 82% | [10]; at 50.0 µM 91.2% | [11]; at 50.0 µM 71.9% | [11]; at 100.0 µM 97% | [12]; at 100.0 µM 98% | [13]; at 100.0 µM 99% | [14]; at 50.0 µM 76.4% | [15]; at 100.0 µM 97%
